Reference: PubChem BioAssay (NCI)
The panel holds about 83,000 compounds, 20% with a hit somewhere; the sample as a whole holds those more often.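 The test compound was applied at a single concentration to cells in 96-well plates for 48 hours, and percent growth was recorded.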 Calls of active or inactive are those of the source.

What follows are molecules tested on SR leukemia (assay: NCI-60 one-dose screen, 48 h (100 = growth as untreated, 0 = no growth, -100 = all killed)). Details: 10 µM unless noted.
Experimental: Growth inhibition of the SR human tumor cell line is measured as a screen for anti-cancer activity. Cells are grown in 96 well plates and exposed to the test compound for 48 hours. Compounds are tested at a single concentration, which is 10^-5 M for most compounds. The reported endpoint is percent growth (GI% or GIPRCNT), where numbers from 0 - 100% represent growth inhibition, and numbers from -100% - 0 represent cell death. For example, a value of 40 represents 60% growth inhibition. A value of 0 means no net growth occurred over the course of the experiment. A value of -40 indicates 40% of cells at the beginning of the experiment died by the end of the experiment. A value of -100 means all cells are dead at the end of the experiment.
NCI-60 Human Tumor Cell Lines Screen was performed using the standard one-dose NCI protocol, which is described in more detail at https://dtp.cancer.gov/discovery_development/nci-60/default.htm.
Compounds with GIPRCNT values below 10 were considered active. Activity score was based on GIPRCNT using the following formula: […]
Score is 0 for GIPRCNT values of 100 or above, 50 for GIPRCNT values of 0, and 100 for GIPRCNT values of -100.

Row | SMILES | growth
1 | COc1ccc(C2=Nc3c(N)nc(N)nc3NC(c3ccc(Oc4nc(Nc5ccc(F)cc5)nc(N(C)C)n4)c(OC)c3)C2)cc1 (stereo not given) | -29.4% (active)
2 | N#Cc1cc(-c2ccc3ncnc(N4CCc5cc(F)c(Cl)cc54)c3c2)cnc1N | -25.7% (active)
3 | Cc1ccc2nc(SCc3ccccc3F)n(-c3ccccc3)c(=O)c2c1 | 109% (inactive)
4 | Cn1cc(-c2cc(N)n3nc(-c4c[nH]c5ccc(F)cc45)cc3n2)c2cc(Br)cnc21 | -23.5% (active)
5 | Cn1ncc2c(N)nc(Oc3ccccc3-c3ccccc3)nc21 | -4.14% (active)
6 | Nc1nnc(-c2cncc(Br)c2)c(-c2c[nH]c3ccc(Br)cc23)n1 | 54.3% (inactive)
7 | O=C(N=Nc1c(O)[nH]c2ccc(Br)cc12)c1ccc2nc(-c3ccc(Cl)cc3)[nH]c2c1 | 15.1% (inactive)
8 | CCc1ccccc1-c1nc(CN[C@@H]2C[C@@H]3C[C@H]([C@H]2C)C3(C)C)c(C)o1 | -15.6% (active)
9 | O=C(NN1C(=O)/C(=C/C=C/c2ccc([N+](=O)[O-])o2)SC1=S)c1ccc(O)cc1 | -7.52% (active)
10 | O=C1NC(=S)/C(=C/c2cn(-c3ccccc3)nc2-c2ccccc2)S1 | 83.4% (inactive)
11 | N#CC1=C(c2ccco2)Nc2c(c(-c3ccccc3)nn2-c2ccccc2)C12C(=O)Nc1ccc(Br)cc12 (stereo not given) | 31.9% (inactive)
12 | COc1cccc2nc(Nc3cccc(NC(=O)c4ccc(CN5CCN(C)CC5)c(C(F)(F)F)c4)c3)ccc12 | -36.1% (active)
13 | COc1ccc(-c2cc(C(=O)N=Nc3c(O)[nH]c4ccc(Cl)cc34)c3ccccc3n2)cc1OC | 103% (inactive)
14 | COc1c2c(cc3c1C(CCc1ccccc1)N(C)CC3)OCO2 (stereo not given) | -9.93% (active)
15 | Nc1nn2c(-c3cc4ccccc4oc3=O)ccnc2c1N=Nc1ccccc1 | 59.1% (inactive)
16 | COc1cc(C2CC(c3ccc(F)cc3)=Nc3c(N)nc(N)nc3N2)ccc1Oc1nc(Nc2ccc(F)cc2)nc(N(C)C)n1 (stereo not given) | -21.5% (active)
17 | O=C1Nc2ccccc2/C1=C\c1ccc(OCC(=O)c2ccc(Br)cc2)cc1 | 36.3% (inactive)
18 | COc1c2c(c(Br)c3c1C(CCc1ccccc1)N(C)CC3)OCO2 (stereo not given) | 31% (inactive)
19 | O=C1C=CC(=CC=C2N(Cc3ccc4ccccc4c3)c3ccccc3N2Cc2ccc3ccccc3c2)C=C1 | 3.48% (active)
20 | COc1ccc(C(=O)c2cc(C(C)=O)c3c(C)cc(C)cn23)cc1 | 31.8% (inactive)

Row | SMILES | growth
21 | Cn1cc(-c2cc3nc(-c4cn(C)c5ncc(Br)cc45)cc(N)n3n2)c2cc(F)ccc21 | -23.7% (active)
22 | Cc1[nH]nc2ccc3nc(-c4cn[nH]c4C(F)(F)F)c4c(c3c12)CCCC4 | 16.6% (inactive)
23 | N#Cc1c(-c2ccc(F)cc2)nc(SCc2ccc(F)cc2)nc1N1CCNCC1 | -2.24% (active)
24 | Cc1ccc2c(c1)nc(-c1ccccc1)n2CC(=O)N=Nc1c(O)[nH]c2ccc(Cl)cc12 | -20.7% (active)
25 | CCCCCCCOc1ccc(S(=O)(=O)Nc2ccc(C)c(F)c2C(=O)O)cc1 | 98.7% (inactive)
26 | N#Cc1ccc(C(=O)CSc2nc3c(c(Nc4ccc(S(N)(=O)=O)cc4)n2)CCC3)cc1 | 58.9% (inactive)
27 | CC1CCc2c(sc3nc(SCC(=O)c4cccc([N+](=O)[O-])c4)n(-c4ccccc4)c(=O)c23)C1 (stereo not given) | 49% (inactive)
28 | CC(=O)c1ccc2c(N)c(C(=O)Nc3ccc(C(F)(F)F)cc3)sc2n1 | 39.3% (inactive)
29 | Cn1cc(-c2cc(N)n3nc(-c4c[nH]c5ccccc45)cc3n2)c2cc(F)ccc21 | 13.1% (inactive)
30 | COc1ccc(N=Nc2c(N)nn3c(N)c(C#N)c(-c4ccccc4)nc23)cc1 | 73.8% (inactive)
31 | Cc1ccc(C(=O)C[n+]2cccc3c4ccccc4ccc32)cc1 | 2.32% (active)
32 | CN(C(=O)CN1C(=O)/C(=C/c2ccco2)SC1=S)C1CCS(=O)(=O)C1 (stereo not given) | 84.8% (inactive)
33 | CN1CCN(C(=O)Oc2cc3c(c4ccccc24)[C@H](CCl)CN3C(=O)c2cc3cc(OCCCN4CCC4)ccc3[nH]2)[C@@H]2CSSC[C@H]21 | 5.86% (active)
34 | COc1cc(/C=C/C(=O)c2cnn(-c3cc(=O)[nH]c4ccc(C)cc34)c2C)cc(OC)c1OC | -8.63% (active)
35 | COC(=O)c1cc(C(C)=O)n2c3ccccc3c3ccccc3c12 | 64.7% (inactive)
36 | COc1c(B(O)O)cc(F)cc1-c1nc2ccc3[nH]ncc3c2c2c1COCC2 | 43.4% (inactive)
37 | Cc1nn(-c2ccccc2)c2nc(C)n(C(=O)N/N=C/c3ccccc3)c(=O)c12 | 115% (inactive)
38 | O=C1CCC(N2C(=O)c3cccc(NCCOCCOCCOCCC(=O)NCCCC(=O)NC(c4ccc5c(c4)OCO5)c4cc(Cl)c5cccnc5c4O)c3C2=O)C(=O)C1 (stereo not given) | 5.36% (active)
39 | COc1ccc(N=Nc2c(N)nn3c(-c4cc5cc(Br)ccc5oc4=O)ccnc23)cc1 | 28% (inactive)
40 | O=C(Nc1nc2ccc([N+](=O)[O-])cc2s1)Nc1ccc(Cl)cc1Cl | 47.6% (inactive)
